rCAG binder: binders of r(CAG) RNA repeats, primary screen, biochemical, fluorescence | r(CAG) RNA repeat, TO-PRO-1 dye displacement fluorescence | inhibition, % at 3 µM | 1.3% of 370,000 active;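 active = inhibition above the plate cutoff, the mean of all test compounds on that plate plus 3 SD, cut at about 35% in these data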;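 note: 0% = DMSO alone and 100% = 100 µM mitoxantrone as full dye displacement; higher means more dye released from RNA so lower well fluorescence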
ABCB6 inh 2: ABCB6 transporter inhibitors, primary screen, K562-ABCB6 cells, flow cytometry, MLPCN library. K562-ABCB6 porphyrin accumulation, 1 h; active compounds read low. AID 602162, 2011. 0.19% of 360,000 active. ATP-binding cassette sub-family B member 6 (Homo sapiens), Q9NP58. fluorescence ratio to DMSO, % at 10 µM;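 active = fluorescence ratio to DMSO below 75%, the collection mean minus 3 SD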;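 note: signal is porphyrin accumulated inside mitochondria; 100% equals median channel fluorescence of DMSO control wells; lower ratio means ABCB6 inhibition with less porphyrin fluorescence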
Granule exo inh: LAMP-1 surface exposure blockers, TALL-104 cells – cell-based, flow cytometry, MLPCN library, primary screen | TALL-104 LAMP-1 surface exposure; cells stimulated with thapsigargin and PMA | AID 651702, 2012 | inhibition, % at 10 µM | 0.66% of 360,000 active;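 active = inhibition above about 55%, limit read from the data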
PG9 Ab binder: binders of HIV-1 gp120 antibody PG9, primary screen, biochemical, TR-FRET. HIV-1 gp120 / PG9 antibody interaction. TR-FRET gp120-PG9 antibody binding. inhibition, % at 6.7 µM. 0.43% of 360,000 active. AID 624416, 2012; in the data active = inhibition above about 8.5%
rCAG bind conf: small molecules binding CAG repeat RNA – biochemical, fluorescence, confirmation; inhibition, % at 3 µM; shares compounds with rCAG binder; 70% of 4,300 active; AID 652065, 2013; r(CAG) RNA repeat, TO-PRO-1 dye displacement fluorescence;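 active = inhibition above a per-plate cutoff, the mean inhibition of sample wells plus 3 SD, cut at about 35% in these data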;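 note: loss of TO-PRO-1 fluorescence as compound displaces dye from 1x1 AA loop RNA; 0% = DMSO only wells and 100% = 100 µM mitoxantrone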
dCAG dye counter: displacement of TO-PRO-1 from CAG DNA duplex, counter-screen for rCAG RNA repeat binder project, biochemical, fluorescence, TO-PRO-1 dye, d(CAG) DNA oligo | inhibition, % at 3 µM | 94% of 4,300 active | d(CAG) DNA oligo TO-PRO-1 dye displacement | shares compounds with rCAG binder;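 active = inhibition above its plate's cutoff, the mean test-well inhibition plus 3 SD, cut at about 4.8% in these data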;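 note: 0% = DNA dye mix with DMSO and 100% = 100 µM mitoxantrone; hits displace the dye from DNA and so lower well fluorescence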
The depositor's hits bear a star; · = no result shown. Compounds with a hit are over-represented: about 2.5% of the library has one in this group of screens.

SMILES | rCAG binder | ABCB6 inh 2 | Granule exo inh | PG9 Ab binder | rCAG bind conf | dCAG dye counter
O=C(c1cc(Cl)cc(Cl)c1)N1CCC2CC1c1cc(N3CCCCC3)ccc12 (stereo unspecified) | 1 | 100 | 3 | 1 | · | ·
COc1cccc(-c2coc3c(C)c4oc(=O)c(CC(=O)O)c(C)c4cc23)c1 | 11 | 98 | 18 | -2 | · | ·
COc1cccc(C(=O)Nc2nnc(-c3ccccc3)s2)c1 | -3 | 95 | 6 | 5 | · | ·
Cc1ccc(NC(=O)CCNS(=O)(=O)c2ccc(Br)s2)cc1 | 3 | 168 | 0 | 0 | · | ·
COc1c2c(c(CCC(=O)O)c3c1C=CC(C)(C)O3)OC(C)(C)C=C2 | 11 | 103 | -2 | -2 | · | ·
Cc1c(NC(=O)c2ccccc2NS(=O)(=O)c2ccc(Br)cc2)c(=O)n(-c2ccccc2)n1C | 42* | 99 | 7 | 0 | 47* | 14*
CN(c1ccccc1)S(=O)(=O)c1nnc(NC(=O)c2ccco2)s1 | 15 | 100 | -1 | 0 | · | ·
COc1cc(C2C(C#N)=C(N)Oc3c2ccc2ccccc32)ccc1OCC(=O)Nc1cccc(C)c1 (stereo unspecified) | 53* | 99 | -1 | -2 | 14 | 11*
O=c1c(C(c2ccc(Br)cc2)c2c(O)nc3n(c2=O)CCCS3)c(O)nc2n1CCCS2 | 9 | 99 | 0 | 1 | · | ·
CCOC(=O)c1c(NC(=O)CSc2nnc(C)c(=O)[nH]2)sc2c1CCCC2 | 69* | 101 | 4 | -2 | 66* | 20*
CCOC(=O)c1ccc(S(=O)(=O)N2CCC(C(=O)O)CC2)cc1 | 2 | 104 | 1 | 0 | · | ·
Cc1nnc(NC(=O)c2cc(-c3ccco3)nc3ccccc23)s1 | 37* | 93 | 12 | 2 | 18 | 8.7*
Oc1ccc(/C=N/N(Cc2ccccc2)c2ccccc2)c(O)c1O | 38* | 97 | -2 | -1 | 45* | 25*
N#Cc1c(-c2ccccc2)nc(SCc2ccc(Cl)cc2)[nH]c1=O | 83* | 97 | 31 | 1 | 76* | 39*
CCC(Sc1ncccc1C(=O)O)C(=O)N1CCCC1 (stereo unspecified) | 43* | 103 | -2 | 1 | 3 | 0
O=C(O)c1cccc(N2CCCC2)c1 | 7 | 87 | 0 | -3 | · | ·
CCOc1ccc2sc(NS(=O)(=O)c3ccc(OC)c(OC)c3)nc2c1 | 52* | 98 | -2 | -3 | 26 | 5.9*
CCN=c1scc(-c2ccco2)n1/N=C/c1ccc(O)cc1 | 18 | 102 | 2 | 0 | · | ·
O=C(O)COc1ccccc1/C=N/NC(=O)CSc1nc2ccccc2s1 | 32 | 100 | 0 | 1 | · | ·
Cc1ccc2nc(Br)c3c(c2c1)OC(CBr)C3 (stereo unspecified) | -1 | 91 | 20 | 7 | · | ·
COc1ccc([C@@H]2CC=C(C(=O)O)[C@H](c3ccc(F)cc3)N2S(=O)(=O)c2ccc(Cl)cc2)cc1 | 58* | 99 | 24 | 1 | 47* | 15*
Cc1ccc(-c2noc(-c3ccccc3F)n2)cc1 | -3 | 101 | -2 | -1 | · | ·
Cc1noc(NS(=O)(=O)c2ccc(NC(=O)CSc3nc4c(cc3C#N)CCCCC4)cc2)c1C | 42* | 101 | -2 | 0 | 34 | 8.2*
COc1ccc(-c2nc3ccc(Br)cn3c2Cc2ccccc2C(F)(F)F)cc1OC | 43* | 109 | -1 | -1 | 19 | 4.8*
Cc1ccc(S(=O)(=O)Nc2nc3ccc(S(=O)(=O)N4CCCC4)cc3s2)cc1 | 71* | 104 | -1 | -2 | 74* | 38*

Screens as filed in PubChem.
